Screening results (PubChem)
An excerpt weighted towards active compounds, which were near 18% of everything screened.
PLK1 PBD inh: blocks phosphopeptide binding to human PLK1 polo-box domain. P53350. Plk1 PBD binding of FITC phosphopeptide, fluorescence polarization. Potency, µM, for inactives: max response, negative = inhibition, usual class: inhibitors. 2.8% of 360,000 active. AID 720504; also: series mostly up to about 57 µM; nearly all actives have a fitted effect of over 65% in size
KAT2A inh: GCN5L2 (KAT2A) acetyltransferase inhibition | Q92830 | GCN5L2 HAT assay, ThioGlo1 CoA-SH fluorescence | Potency, µM (titrated, usually from 58.9 µM), without a hit: at the highest dose activity change, negative = inhibition, actives largely listed as inhibitors | 0.21% of 390,000 active
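Compounds, pin-transferred from DMSO stocks, meet 20nM GCN5L2 for 15 min before the reaction begins with H3(1-25) peptide (75uM) and acetyl-CoA (70uM). Thiol-reactive ThioGlo1 reports CoA release over 20 min at room temperature.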
VDR inh: blocks the human vitamin D receptor; P11473; VDR-SRC2-3 peptide fluorescence polarization, 2 h; Potency, µM, inactives show max response, negative = inhibition, most hits filed as inhibitors; 0.93% of 400,000 active
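Signal is fluorescence polarization, reporting how far test compounds block the interaction of VDR with the SRC2-3 coregulator peptide after a 2 h room-temperature incubation.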
DT40 TDP1 CPT: growth inhibition of DT40 Tdp1-/-;hTDP1 cells with camptothecin (screen for TDP1 inhibitors) | chicken DT40 Tdp1-/-;hTDP1 cells + 20 nM CPT, ATP luminescence, 48 h | Potency, µM (top dose mostly 46.2 µM), without a hit: at the top dose activity change, negative = growth inhibition, most hits filed as inhibitors | 12% of 420,000 active; also: nearly all actives have a fitted effect of over 55% in size
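Chicken DT40 Tdp1-/- cells complemented with human TDP1, 400 cells/well, exposed to compounds plus 20 nM camptothecin for at least 48 h at 37 C; viability read as ATP content by CellTiter-Glo luminescence.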
TDP1 block: inhibitors of human tyrosyl-DNA phosphodiesterase TDP1; Q9NUW8; recombinant TDP1, AlphaScreen DNA substrate cleavage; Potency, µM (doses to about 130 µM), for the others: at the highest dose activity change, negative = inhibition, most hits filed as inhibitors; 0.28% of 350,000 active; also: nearly all actives have a fitted effect of over 40% in size
Target sequence (Q9NUW8 whole entry, looked up): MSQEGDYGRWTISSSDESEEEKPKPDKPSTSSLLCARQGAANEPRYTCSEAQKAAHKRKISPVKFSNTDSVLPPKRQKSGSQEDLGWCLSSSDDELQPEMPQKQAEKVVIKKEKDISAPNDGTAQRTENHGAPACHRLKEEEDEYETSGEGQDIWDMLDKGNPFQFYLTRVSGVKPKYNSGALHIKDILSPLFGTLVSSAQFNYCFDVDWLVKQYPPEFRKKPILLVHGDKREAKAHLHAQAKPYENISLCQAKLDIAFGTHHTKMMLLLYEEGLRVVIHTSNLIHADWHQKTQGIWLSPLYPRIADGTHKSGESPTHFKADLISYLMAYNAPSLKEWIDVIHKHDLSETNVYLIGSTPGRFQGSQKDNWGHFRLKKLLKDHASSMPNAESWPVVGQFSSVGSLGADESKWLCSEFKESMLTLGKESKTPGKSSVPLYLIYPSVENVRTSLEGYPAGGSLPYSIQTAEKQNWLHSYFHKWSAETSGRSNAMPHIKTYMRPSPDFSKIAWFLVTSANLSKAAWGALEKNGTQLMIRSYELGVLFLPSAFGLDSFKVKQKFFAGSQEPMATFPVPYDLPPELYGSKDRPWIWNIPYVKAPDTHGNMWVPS
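Enzyme-compound mixtures sat 15 min at room temperature, followed by a 5 min reaction with 15 nM final substrate and 10 min with AlphaScreen beads. Recombinant human Tdp1 was used at 1 nM final.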
DT40 TDP1 no CPT: qHTS for Inhibitors of human tyrosyl-DNA phosphodiesterase 1 (TDP1): qHTS in cells in absence of CPT. Potency, µM (doses to about 46.2 µM), without a hit: at the top dose activity change, negative = growth inhibition, actives largely listed as inhibitors. AID 686978, 2013. DT40 Tdp1-/- hTDP1 cells, no CPT, ATP luminescence, 48 h. 15% of 420,000 active; also: nearly all actives have a fitted effect of over 55% in size
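Chicken DT40 Tdp1-/- cells complemented with human TDP1, screened without camptothecin (DMSO vehicle only), 400 cells/well. Compounds pin-transferred, cells incubated at 37 °C for at least 48 hr. Growth read as ATP-dependent luminescence (CellTiter-Glo, 30 min at RT).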
* marks the source's active call; other numbers are inactive results; ? = inconclusive; / = no result shown; [ ] = remark or other dose. Calls follow the shape of the dose curve; as a rule, active = well fitted curve in the direction sought with a large enough effect; inconclusive = small, poorly fitted or top-dose-only effect, or another doubt; inactive = no such curve, though single readings can be large; an effect the other way counts as inactive or inconclusive. % is scaled to controls: 0 for no effect and ±100 for the full control effect; potency is read from the fitted curve at half-maximal effect.

SMILES	PLK1 PBD inh	KAT2A inh	VDR inh	DT40 TDP1 CPT	TDP1 block	DT40 TDP1 no CPT
Cc1cccc(N2C(=O)C(Cl)=C(N3CCOCC3)C2=O)c1	-13%	-1%	?	-3%	0%	-18%
COc1cc2c(cc1NC(=O)c1cccc(S(=O)(=O)N(C)C)c1)oc1ccccc12	0%	-11%	4%	10µM*	4%	15µM*
O=C(c1cc(-n2cnnc2)ccc1Cl)N1CCN(c2nc(-c3ccccc3)cs2)CC1	?	-1%	13%	16µM*	2%	23µM*
O=C(Nc1ccc(-c2nc3cc(Cl)ccc3o2)cc1)c1cc2ccccc2o1	/	-1%	14%	?	4%[12.3 µM]	?
Cc1c2cnn(CC(=O)N3CCCCC3)c(=O)c2c(C)n1Cc1ccc(F)cc1	/	-6%	-7%	?	0%	?
O=C(c1cnn(-c2nccc(-c3ccccc3C(F)(F)F)n2)c1C1CC1)N1CCN(CCO)CC1	/	/	/	-11%[9.04 µM]	/	-16%
CN(C)CCNC(=O)c1c(NC(=O)c2ccccc2)sc2c1CCCC2	1%	-2%	-3%	?	/	26µM*
Cc1noc(C)c1-c1cncnc1N1CCN(C)CC1	/	-8%	32µM*	10%	/	6%
O=C(NCCN1CCCCC1)c1cccc2c1C(=O)c1ccc(N3CCCC3)cc1S2(=O)=O	8%	-1%	14%	3%	4%	-20%
O=C1[C@@H]2Cc3c([nH]c4ccccc34)C(c3cccc([N+](=O)[O-])c3)N2C(=O)CN1CCCO (stereo not given in full)	-6%	-1%	-10%	-21%	/	-5%
Cc1nn(-c2ccccc2)c(Cl)c1/C=N/NC(N)=O	-1%	-18%	-9%	2%	-3%	-12%
CC(Sc1nc(NCc2ccccc2)nc(N2CCOCC2)n1)C(=O)Nc1ccccc1 (stereo not given)	30µM*	-1%	-21%	?	2%	21µM*
COc1ccc(N2CCN(C(c3ccccc3)c3sc4nc(-c5ccco5)nn4c3O)CC2)cc1 (stereo not given)	/	-9%	12%	?	8%	?
CCCCCCCC#Cc1ccccc1/C=N/S(=O)c1ccc(C)cc1 (stereo not given)	15µM*	?	?	12µM*	17%[21 µM]	18µM*
C=CCn1c(=NC(=O)c2ccccc2[N+](=O)[O-])sc2cc(S(C)(=O)=O)ccc21	-4%	0%	-12%	16µM*	3%	21µM*
N#Cc1cnn(-c2ccccc2)c1NC(=O)CN1CCN(c2ccccc2)CC1	3%	-7%	-4%	?	4%	23µM*
Cc1cc(NC(=O)CN2CCC(C)CC2)nc2c1c(=O)oc1ccccc12	/	1%	-22%	?	2%	21µM*
Cc1cccc2sc(N(CCCN(C)C)C(=O)c3nc4ccccc4s3)nc12	-4%	1%	-7%	13µM*	-3%	13µM*
Cc1ccc(C(=O)Nc2cccc(C(=O)NC3CCCCC3)c2)cc1	-2%	/	11%	23µM*	/	?
O=C(Nc1cc(C2CC2)nn1-c1ccccc1)c1ccc(F)cc1	-6%	-4%	8%	3%	0%	-18%
COc1cc(/C=C/c2[nH]c(=O)[nH]c(=O)c2[N+](=O)[O-])cc([N+](=O)[O-])c1O	-10%	-3%	-9%	2%	/	-3%
CCOc1ccccc1NC(=O)Cn1nnc(C(=O)NCc2ccco2)c1N	-14%	?	8%	0.0092µM*	4%	0.023µM*
CCCN(CCC)CCNC(=O)C1CCN(Cc2nc(-c3ccc(Cl)cc3)oc2C)CC1	-15%	-2%	-14%	?	2%	23µM*
COc1ccc(C(CNC(=O)c2ccc(NS(=O)(=O)c3ccc4c(c3)OCCO4)cc2)N(C)C)cc1 (stereo not given)	-1%	-6%	-8%	?	1%	?
CN(C(=O)COC(=O)c1ccc2c(c1)NC(=O)CS2)C1CCS(=O)(=O)C1 (stereo not given)	-18%	-4%	-7%	-29%	6%	-8%
SMILES	PLK1 PBD inh	KAT2A inh	VDR inh	DT40 TDP1 CPT	TDP1 block	DT40 TDP1 no CPT
O=c1c2c(nc3cc(-c4cccc(Cl)c4)[nH]n13)CCC2	-6%	0%	6%	?	0%	?
O=C(CCS(=O)(=O)c1ccc(F)cc1)N1CCOCC1	1%	-1%	2%	4%	/	23%
COc1ccc(-c2ccc(C(=O)Nc3cccc(N(C)C)c3)c3occc23)c(C)c1	-10%	/	/	?	/	?
O=C(O)c1ccc(N/N=C/c2cc3ccccc3nc2Cl)cc1	-7%	-29%	?	-16%	/	?
CC(C)(C)NC(=O)CON=C1c2ccccc2-c2ccccc21	-6%	-3%	-17%	23µM*	-4%	23µM*
Cc1cc(C(=O)CSc2nnnn2-c2ccc(O)cc2)c(C)n1C	24µM*	-1%	6%	?	8%	16µM*
O=C(c1noc2c1CCCCC2)N1CCN(c2cccc(C(F)(F)F)c2)CC1	/	-4%	-3%	?	-5%	16µM*
CC(C)Oc1ccc2c(c1)OC(c1ccccc1)(C(F)(F)F)NC2=O (stereo not given)	-1%	0%	2%	?	0%	26µM*
CCOC(=O)N1CCN(S(=O)(=O)c2ccc(C(=O)Nc3sc4c(c3C(=O)OC)CCN(C)C4)cc2)CC1	-4%	-6%	7%	?	8%	?
CCC/C=C1\CCCOC(C(=O)NCc2ccccc2)(C(F)(F)F)C1 (stereo not given)	/	/	-4%	/	4%	/
COc1ccc(NC(=O)N2CCc3nc(COc4ccccc4)c4c(c3C2)CO[C@@H](C)C4)cc1	/	/	/	/	5%[12.3 µM]	/
CC(=O)N[C@H]1[C@H](OC2CCCCC2)O[C@H](COC(C)=O)[C@@H](OC(C)=O)[C@@H]1OC(C)=O	-11%	-4%	20%	18%	/	9%
COCCCNC(=O)c1ccc(Cn2c(=O)c3ccccc3n(Cc3ccccc3C#N)c2=O)cc1	1%	-8%	1%	16µM*	4%	?
CCC(Cn1nnc2ccccc2c1=O)NC(=O)Nc1cc(C)cc(C)c1 (stereo not given)	/	-4%	-15%	-21%	-7%	?
O=C(CS(=O)(=O)c1ccccc1)c1cc2ccccc2oc1=O	?	-9%	-11%	3%	3%	?
COc1ccc(-c2noc(CN3CCN(C(=O)c4cccs4)CC3)n2)c(OC)c1OC	21µM*	-24%	-19%	?	2%	-9%
